Targets with a hit are over-represented here; the source holds about 7,900 in all. About 0.6% of all pairs of compound and target were hits. Unmarked numbers belong to inactive results.
How the values were obtained:
Assay in all cases: log2 fold change, soluble protein after heating vs DMSO (PISA); higher = thermal stabilisation; K562 cells, 10 uM, 30 min; active = over 0.2 and 3.5 SD of the protein, either way, in both replicates (recomputed)
[1] = compound: CC[C@@H]1C(=O)N(C)c2cnc(Nc3ccc(C(=O)NC4CCN(C)CC4)cc3OC)nc2N1C1CCCC1
How it was run: (§1)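 K562 cells at 2×10^6 cells/mL were given 10 μM compound for 30 min. Aliquots then went through 3 min of heating across 48°C-58°C, were pooled, and were extracted in PBS with 0.5% NP-40 at 4°C, and the supernatant after 21,000xg for 90 min was quantified by TMTpro 16plex LC-MS/MS with channel sums equalised. Thermal stability relative to control samples, from duplicates, is given as log2 fold change.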

volasertib = compound: CC[C@@H]1C(=O)N(C)c2cnc(Nc3ccc(C(=O)N[C@H]4CC[C@H](N5CCN(CC6CC6)CC5)CC4)cc3OC)nc2N1C(C)C [volasertib]
How it was run: as §1

[2] = compound: CC[C@H](C)N1C=C(C2=C(C=C(C=C21)C3=CN=C(C=C3)N4CCNCC4)C(=O)NCC5=C(C=C(NC5=O)C)C)C
How it was run: as §1

epoxomicin = compound: CC[C@H](C)[C@@H](C(=O)N[C@@H]([C@@H](C)O)C(=O)N[C@@H](CC(C)C)C(=O)[C@]1(CO1)C)NC(=O)[C@H]([C@@H](C)CC)N(C)C(=O)C [epoxomicin]
How it was run: as §1

[3] = compound: CCn1c(C(=O)N(C2CC2)C2CC2)cc2c3c(ncn3C)c(Nc3cc(C)n(C)n3)nc21
How it was run: as §1

[4] = compound: CCn1cc(-c2ccnc3[nH]c(-c4cccc(CN(C)C)c4)cc23)c(-c2ccc(NC(=O)N(C)C)cc2)n1
How it was run: as §1

[5] = compound: CN(C)CC(=O)Nc1ccc2[nH]c(=O)c3ccccc3c2c1
How it was run: as §1

rosiglitazone = compound: CN(CCOC1=CC=C(C=C1)C[C@H]2C(=O)NC(=O)S2)C3=CC=CC=N3 (racemic) [rosiglitazone]
How it was run: as §1

[6] = compound: CN1C2=C(C3=C1C(=O)N(N=C3)CC4=CC(=CC=C4)N)SC(=C2)S(=O)C
How it was run: as §1

[7] = compound: CN1CCC(CNc2ccc3ncc(-c4cccc(OC(F)(F)F)c4)n3n2)CC1
How it was run: as §1

saracatinib = compound: CN1CCN(CCOc2cc(OC3CCOCC3)c3c(Nc4c(Cl)ccc5c4OCO5)ncnc3c2)CC1 [saracatinib]
How it was run: as §1

sotrastaurin = compound: CN1CCN(c2nc(C3=C(c4c[nH]c5ccccc45)C(=O)NC3=O)c3ccccc3n2)CC1 [sotrastaurin]
How it was run: as §1

alvocidib = compound: CN1CC[C@H](c2c(O)cc(O)c3c(=O)cc(-c4ccccc4Cl)oc23)[C@H](O)C1 [alvocidib]
How it was run: as §1

Tubastatin A = compound: CN1CCc2c(c3ccccc3n2Cc2ccc(C(=O)NO)cc2)C1 [Tubastatin A]
How it was run: as §1

[8] = compound: CNC(=O)C1=CC=CC=C1NC2=NC(=NC=C2Cl)NC3=C(C=C(C=C3)N4CCOCC4)OC
How it was run: as §1

defactinib = compound: CNC(=O)c1ccc(Nc2ncc(C(F)(F)F)c(NCc3nccnc3N(C)S(C)(=O)=O)n2)cc1 [defactinib]
How it was run: as §1

rucaparib = compound: CNCc1ccc(-c2[nH]c3cc(F)cc4c3c2CCNC4=O)cc1 [rucaparib]
How it was run: as §1

[9] = compound: CNc1nc(-c2ccc3c(N)n[nH]c3c2)cc(N2C[C@@H](C(=O)NC3CCCCC3)CC[C@H]2C)n1
How it was run: as §1

encorafenib = compound: COC(=O)N[C@@H](C)CNc1nccc(-c2cn(C(C)C)nc2-c2cc(Cl)cc(NS(C)(=O)=O)c2F)n1 [encorafenib]
How it was run: as §1

[10] = compound: COC(=O)[C@H](CCSC)NC(=O)C1=C(C=C(C=C1)NC[C@H](CS)N)C2=CC=CC=C2
How it was run: as §1

UniProt Q9H444, sequence (Q9H444 whole entry, looked up): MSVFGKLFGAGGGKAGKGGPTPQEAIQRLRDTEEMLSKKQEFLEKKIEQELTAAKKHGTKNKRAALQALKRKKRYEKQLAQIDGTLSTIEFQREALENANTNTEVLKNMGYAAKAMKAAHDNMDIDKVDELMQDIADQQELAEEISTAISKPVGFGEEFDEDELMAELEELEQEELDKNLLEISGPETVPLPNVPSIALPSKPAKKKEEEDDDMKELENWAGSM
UniProt O75976, sequence (O75976 whole entry, looked up): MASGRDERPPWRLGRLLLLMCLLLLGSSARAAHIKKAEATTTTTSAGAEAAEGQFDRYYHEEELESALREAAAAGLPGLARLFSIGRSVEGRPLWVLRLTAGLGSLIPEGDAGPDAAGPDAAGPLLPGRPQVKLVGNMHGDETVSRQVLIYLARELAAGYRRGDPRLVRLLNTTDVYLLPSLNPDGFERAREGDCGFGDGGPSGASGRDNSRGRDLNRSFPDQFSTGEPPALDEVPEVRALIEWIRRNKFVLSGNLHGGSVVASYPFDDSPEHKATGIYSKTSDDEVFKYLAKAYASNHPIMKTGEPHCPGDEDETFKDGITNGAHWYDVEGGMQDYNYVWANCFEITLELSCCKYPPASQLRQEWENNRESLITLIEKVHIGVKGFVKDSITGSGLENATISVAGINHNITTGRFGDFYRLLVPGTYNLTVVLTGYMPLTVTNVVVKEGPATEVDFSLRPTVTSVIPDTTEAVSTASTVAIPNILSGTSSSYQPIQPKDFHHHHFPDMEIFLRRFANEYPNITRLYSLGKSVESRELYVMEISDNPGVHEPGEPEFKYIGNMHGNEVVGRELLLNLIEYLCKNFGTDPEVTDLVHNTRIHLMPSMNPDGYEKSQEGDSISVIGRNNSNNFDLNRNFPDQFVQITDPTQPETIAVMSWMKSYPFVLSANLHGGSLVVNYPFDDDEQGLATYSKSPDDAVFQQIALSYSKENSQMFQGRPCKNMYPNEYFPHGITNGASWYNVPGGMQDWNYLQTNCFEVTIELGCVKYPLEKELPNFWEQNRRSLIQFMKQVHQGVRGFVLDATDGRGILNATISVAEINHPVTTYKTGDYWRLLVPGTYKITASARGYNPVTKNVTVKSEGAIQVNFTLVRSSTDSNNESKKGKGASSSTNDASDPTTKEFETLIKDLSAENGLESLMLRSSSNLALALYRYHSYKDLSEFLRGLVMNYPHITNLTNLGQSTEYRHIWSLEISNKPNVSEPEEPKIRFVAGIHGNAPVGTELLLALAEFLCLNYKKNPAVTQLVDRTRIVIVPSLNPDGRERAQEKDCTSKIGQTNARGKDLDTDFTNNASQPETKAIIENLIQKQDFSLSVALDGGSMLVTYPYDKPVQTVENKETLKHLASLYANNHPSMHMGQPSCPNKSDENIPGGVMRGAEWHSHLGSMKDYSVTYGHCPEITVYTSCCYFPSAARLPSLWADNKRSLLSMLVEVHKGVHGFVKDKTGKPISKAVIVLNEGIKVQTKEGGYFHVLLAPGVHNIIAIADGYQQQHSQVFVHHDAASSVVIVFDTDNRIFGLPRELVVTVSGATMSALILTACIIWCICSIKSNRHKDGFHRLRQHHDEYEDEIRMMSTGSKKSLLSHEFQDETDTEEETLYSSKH
UniProt Q96JB5, sequence (Q96JB5 whole entry, looked up): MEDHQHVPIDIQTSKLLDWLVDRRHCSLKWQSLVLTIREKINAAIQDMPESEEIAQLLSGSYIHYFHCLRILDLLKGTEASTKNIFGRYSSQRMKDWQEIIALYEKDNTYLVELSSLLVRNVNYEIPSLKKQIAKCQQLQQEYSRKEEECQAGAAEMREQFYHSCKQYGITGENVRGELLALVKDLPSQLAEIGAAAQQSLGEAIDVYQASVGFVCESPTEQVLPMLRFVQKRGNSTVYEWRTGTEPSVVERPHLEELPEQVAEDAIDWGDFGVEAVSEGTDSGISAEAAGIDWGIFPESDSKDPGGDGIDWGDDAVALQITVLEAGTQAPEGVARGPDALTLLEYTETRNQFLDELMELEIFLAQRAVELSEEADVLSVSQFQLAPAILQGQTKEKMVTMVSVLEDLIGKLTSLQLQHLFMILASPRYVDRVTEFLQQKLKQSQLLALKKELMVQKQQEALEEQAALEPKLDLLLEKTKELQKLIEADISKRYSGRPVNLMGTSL
UniProt O95319, sequence (O95319 whole entry, looked up): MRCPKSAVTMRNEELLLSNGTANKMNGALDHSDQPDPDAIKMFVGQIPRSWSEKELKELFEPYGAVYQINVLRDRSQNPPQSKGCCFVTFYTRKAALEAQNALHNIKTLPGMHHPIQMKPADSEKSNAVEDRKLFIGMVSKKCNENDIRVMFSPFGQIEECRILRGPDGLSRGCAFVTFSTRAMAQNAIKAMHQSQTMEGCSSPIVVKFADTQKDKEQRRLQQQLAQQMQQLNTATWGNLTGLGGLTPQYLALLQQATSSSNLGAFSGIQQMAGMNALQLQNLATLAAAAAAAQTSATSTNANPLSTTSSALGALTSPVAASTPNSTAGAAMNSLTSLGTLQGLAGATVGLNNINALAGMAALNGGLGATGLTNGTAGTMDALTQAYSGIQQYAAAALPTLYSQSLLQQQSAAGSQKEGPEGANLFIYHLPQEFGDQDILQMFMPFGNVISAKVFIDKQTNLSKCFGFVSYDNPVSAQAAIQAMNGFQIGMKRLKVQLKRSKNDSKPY
UniProt Q96RR4, sequence (Q96RR4 whole entry, looked up): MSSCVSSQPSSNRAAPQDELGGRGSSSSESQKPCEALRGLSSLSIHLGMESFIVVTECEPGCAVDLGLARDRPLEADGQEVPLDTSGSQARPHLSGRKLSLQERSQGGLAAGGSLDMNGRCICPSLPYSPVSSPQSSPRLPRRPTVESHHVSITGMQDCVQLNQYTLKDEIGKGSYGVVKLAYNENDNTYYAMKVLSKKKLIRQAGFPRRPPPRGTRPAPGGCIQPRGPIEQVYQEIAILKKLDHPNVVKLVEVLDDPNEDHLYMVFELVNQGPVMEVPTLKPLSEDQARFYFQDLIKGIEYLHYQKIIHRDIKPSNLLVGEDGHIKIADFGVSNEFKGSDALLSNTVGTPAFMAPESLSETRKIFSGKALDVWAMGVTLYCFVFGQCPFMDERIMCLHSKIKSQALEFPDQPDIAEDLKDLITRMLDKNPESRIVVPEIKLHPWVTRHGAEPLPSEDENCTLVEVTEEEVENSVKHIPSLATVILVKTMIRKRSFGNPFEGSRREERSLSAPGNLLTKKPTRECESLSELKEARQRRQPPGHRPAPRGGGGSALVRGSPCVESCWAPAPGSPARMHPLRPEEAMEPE
UniProt Q14004, sequence (Q14004 whole entry, looked up): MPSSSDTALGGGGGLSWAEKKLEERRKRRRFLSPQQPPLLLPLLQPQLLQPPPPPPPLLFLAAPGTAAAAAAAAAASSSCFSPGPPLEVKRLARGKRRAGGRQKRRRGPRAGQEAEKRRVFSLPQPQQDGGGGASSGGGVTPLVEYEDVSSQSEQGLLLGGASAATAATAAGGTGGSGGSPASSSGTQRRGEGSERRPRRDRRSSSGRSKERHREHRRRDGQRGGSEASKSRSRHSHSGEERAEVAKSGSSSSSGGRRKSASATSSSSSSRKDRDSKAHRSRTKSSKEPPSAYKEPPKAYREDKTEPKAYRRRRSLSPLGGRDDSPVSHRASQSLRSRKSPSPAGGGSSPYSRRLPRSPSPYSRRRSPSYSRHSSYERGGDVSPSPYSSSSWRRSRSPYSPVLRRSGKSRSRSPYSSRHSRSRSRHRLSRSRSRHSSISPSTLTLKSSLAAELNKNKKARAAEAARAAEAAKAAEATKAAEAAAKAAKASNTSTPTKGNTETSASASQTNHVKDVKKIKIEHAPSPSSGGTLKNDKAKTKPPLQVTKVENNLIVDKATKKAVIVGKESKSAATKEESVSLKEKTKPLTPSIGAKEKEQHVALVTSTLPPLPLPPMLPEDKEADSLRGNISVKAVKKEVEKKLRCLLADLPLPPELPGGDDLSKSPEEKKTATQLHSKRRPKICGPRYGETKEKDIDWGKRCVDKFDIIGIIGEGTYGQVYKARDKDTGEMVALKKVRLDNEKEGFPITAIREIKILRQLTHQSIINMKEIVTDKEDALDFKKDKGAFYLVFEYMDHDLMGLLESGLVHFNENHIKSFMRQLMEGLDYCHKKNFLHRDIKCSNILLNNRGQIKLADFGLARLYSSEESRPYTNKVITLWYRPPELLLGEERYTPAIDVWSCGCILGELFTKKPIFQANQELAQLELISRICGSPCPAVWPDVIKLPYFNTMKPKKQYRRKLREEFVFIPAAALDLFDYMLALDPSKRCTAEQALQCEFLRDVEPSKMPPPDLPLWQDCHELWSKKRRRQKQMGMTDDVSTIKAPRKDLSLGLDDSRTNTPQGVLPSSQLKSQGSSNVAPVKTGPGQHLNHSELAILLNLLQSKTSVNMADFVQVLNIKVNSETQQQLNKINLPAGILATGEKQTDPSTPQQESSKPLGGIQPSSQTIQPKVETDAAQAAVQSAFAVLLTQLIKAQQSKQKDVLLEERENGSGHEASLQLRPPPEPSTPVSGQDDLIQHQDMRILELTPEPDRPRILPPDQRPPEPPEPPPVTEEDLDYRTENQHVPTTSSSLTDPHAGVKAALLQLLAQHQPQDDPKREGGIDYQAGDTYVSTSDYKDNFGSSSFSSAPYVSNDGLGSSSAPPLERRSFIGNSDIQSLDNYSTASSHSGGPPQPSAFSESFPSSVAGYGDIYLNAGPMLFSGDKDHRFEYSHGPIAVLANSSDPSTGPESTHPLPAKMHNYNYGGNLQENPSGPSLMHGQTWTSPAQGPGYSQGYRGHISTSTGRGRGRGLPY
UniProt P35219, sequence (P35219 whole entry, looked up): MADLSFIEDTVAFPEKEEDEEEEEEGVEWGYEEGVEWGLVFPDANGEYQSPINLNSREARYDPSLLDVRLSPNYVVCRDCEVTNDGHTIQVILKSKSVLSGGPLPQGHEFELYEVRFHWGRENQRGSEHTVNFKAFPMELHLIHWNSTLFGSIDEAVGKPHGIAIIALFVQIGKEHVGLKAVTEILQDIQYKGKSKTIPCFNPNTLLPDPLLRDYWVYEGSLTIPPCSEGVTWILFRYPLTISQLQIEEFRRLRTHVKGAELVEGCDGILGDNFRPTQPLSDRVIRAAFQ

Target	log2 fold change [1]	log2 fold change (volasertib)	log2 fold change [2]	log2 fold change (epoxomicin)	log2 fold change [3]	log2 fold change [4]	log2 fold change [5]	log2 fold change (rosiglitazone)	log2 fold change [6]	log2 fold change [7]	log2 fold change (saracatinib)	log2 fold change (sotrastaurin)	log2 fold change (alvocidib)	log2 fold change (Tubastatin A)	log2 fold change [8]	log2 fold change (defactinib)	log2 fold change (rucaparib)	log2 fold change [9]	log2 fold change (encorafenib)	log2 fold change [10]
CPD (UniProt O75976)	-0.152	-0.33	-0.017	0.025	0.036	-0.044	-0.024	0.002	0.029	-0.399 (active)	-0.047	-0.011	-0.007	0.03	-0.002	-0.026	0.017	-0.006	0.042	0.012
CHD3 isoform 3 (UniProt Q12873)	-0.093	-0.757 (active)	0.149	0.017	-0.042	0.067	0.126	0.048	0.099	-0.144	-0.067	-0.312	-0.12	0.096	-0.029	-0.253	0.134	-0.024	0.136	-0.087
CNDP2 (UniProt Q96KP4)	-0.037	0.014	-0.003	-0.012	0.014	-0.1	-0.002	0.016	-0.103	-0.149	-0.016	-0.003	-0.062	-0.226 (active)	-0.014	-0.006	-0.041	0.028	0.001	0.124
CHAMP1 (UniProt Q96JM3)	-0.035	-0.357 (active)	0.181	0.016	-0.038	-0.095	0.014	0.063	0.038	-0.302	0.103	-0.007	-0.139	-0.036	-0.064	-0.104	0.053	-0.001	0.048	0.049
CAMKK2 (UniProt Q96RR4)	0.374	0.617 (active)	0.014	0.211	0.114	-0.093	0.145	0.072	-0.008	0.045	0.03	-0.042	0.048	0.105	0.36	-0.104	-0.084	-0.101	0.057	0.057
CLINT1 isoform 3 (UniProt Q14677)	0.17	0.047	-0.01	-0.038	-0.006	0.042	-0.06	-0.055	0.075	0.259 (active)	0.083	0.041	0.061	-0.036	0.185	0.035	0.109	-0.06	-0.059	0.012
CA8 (UniProt P35219)	-0.055	-0.329 (active)	0.038	0.01	-0.035	-0.093	-0.002	0.044	-0.099	-0.127	-0.054	-0.023	-0.127	0.084	0.118	-0.163	0.068	0.018	0.024	0.014
CLCN3 (UniProt P51790)	0.036	-0.095	-0.037	-0.015	0.013	0.065	0.011	-0.018	-0.051	-0.213	0	0.021	-0.048	-0.14	0.019	0.004	-0.055	-0.057	0.021	-0.06
CSTF3 (UniProt Q12996)	0.061	0.091	-0.028	-0.029	0	-0.038	-0.002	0.003	-0.048	0.13	0.001	0.045	0.078	-0.08	0.043	0.173	0.088	-0.051	-0.022	0.002
CDK13 (UniProt Q14004)	0.025	0.09	0.034	-0.032	0.087	0.018	0.004	-0.002	0.233	-0.047	-0.133	-0.121	-0.061	0.042	-0.071	-0.01	0.06	-0.129	0.104	0.036
CHMP4B (UniProt Q9H444)	-0.05	0.062	-0.044	-0.008	0.043	-0.065	-0.053	-0.031	-0.057	-0.033	0.021	-0.061	0.017	-0.024	-0.026	-0.017	0.02	-0.019	-0.055	0.054
CELF2 isoform 3 (UniProt O95319)	0.115	-0.028	0.02	0.018	-0.027	0.103	0.006	-0.049	-0.04	0.111	-0.011	0.076	0.036	-0.102	-0.034	0.098	0.125	-0.099	-0.041	-0.032
CDC42BPA isoform 6 (UniProt Q5VT25)	-0.021	-0.86 (active)	0.053	0.001	0.002	0	0.042	0.026	0.078	-0.359	-0.093	-0.47 (active)	-0.688 (active)	0.022	-0.037	-0.183	0.088	-0.031	0.06	-0.064
CDK5RAP3 isoform 4 (UniProt Q96JB5)	-0.056	-0.296 (active)	0	0.021	-0.044	-0.007	0.033	0.055	-0.024	-0.002	-0.009	-0.099	-0.066	0.024	0.035	-0.045	-0.029	0.002	0.033	-0.043
CSNK2A1 (UniProt P68400)	0.007	0.04	0.002	-0.012	0.003	-0.117	-0.007	0.024	-0.04	-0.233	0.016	0.059	-0.082	-0.019	0.263 (active)	-0.113	-0.079	-0.045	-0.038	-0.034
